For assay [1], the target named is T1, Serine/threonine-protein kinase 17A (Homo sapiens) (UniProt Q9UEE5).
T1 sequence (whole entry): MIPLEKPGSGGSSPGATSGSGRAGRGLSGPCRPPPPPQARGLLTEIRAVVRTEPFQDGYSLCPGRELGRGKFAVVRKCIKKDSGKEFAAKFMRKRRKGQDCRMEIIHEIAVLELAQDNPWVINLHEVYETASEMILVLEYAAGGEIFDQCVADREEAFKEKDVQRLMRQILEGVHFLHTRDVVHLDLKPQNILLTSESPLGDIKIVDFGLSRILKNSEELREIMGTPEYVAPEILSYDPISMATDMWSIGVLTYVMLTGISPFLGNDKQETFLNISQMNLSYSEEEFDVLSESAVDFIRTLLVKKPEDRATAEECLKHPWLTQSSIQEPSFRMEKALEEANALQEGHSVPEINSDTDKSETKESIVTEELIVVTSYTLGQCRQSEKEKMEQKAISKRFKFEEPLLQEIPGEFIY
The conditions noted are these: at 10 µM.

Assay [2] addresses T2, Dual specificity tyrosine-phosphorylation-regulated kinase 2 (Homo sapiens) (UniProt Q92630).
T2 sequence (whole entry): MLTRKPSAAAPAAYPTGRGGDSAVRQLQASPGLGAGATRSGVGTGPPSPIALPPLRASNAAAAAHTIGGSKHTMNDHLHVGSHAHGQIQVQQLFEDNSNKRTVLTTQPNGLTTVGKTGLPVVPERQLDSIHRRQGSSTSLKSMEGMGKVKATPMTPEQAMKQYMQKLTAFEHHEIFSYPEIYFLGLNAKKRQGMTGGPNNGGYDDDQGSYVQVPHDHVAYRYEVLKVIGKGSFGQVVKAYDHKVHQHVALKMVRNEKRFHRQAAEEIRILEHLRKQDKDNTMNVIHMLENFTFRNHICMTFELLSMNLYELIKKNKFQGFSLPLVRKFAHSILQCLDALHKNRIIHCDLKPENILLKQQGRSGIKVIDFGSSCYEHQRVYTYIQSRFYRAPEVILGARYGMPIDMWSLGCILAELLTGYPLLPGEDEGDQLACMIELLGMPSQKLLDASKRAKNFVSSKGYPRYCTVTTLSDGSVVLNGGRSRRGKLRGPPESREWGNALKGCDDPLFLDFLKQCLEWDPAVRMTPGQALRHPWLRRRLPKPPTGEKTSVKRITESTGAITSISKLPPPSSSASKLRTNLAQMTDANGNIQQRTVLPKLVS
The conditions noted are these: at 1 µM.

Assay [3] deals with T2, Dual specificity tyrosine-phosphorylation-regulated kinase 2 (Homo sapiens). The conditions noted are these: at 10 µM.
For assay [4], the target named is T3, Ephrin type-A receptor 1 (Homo sapiens) (UniProt P21709).
T3 sequence (whole entry): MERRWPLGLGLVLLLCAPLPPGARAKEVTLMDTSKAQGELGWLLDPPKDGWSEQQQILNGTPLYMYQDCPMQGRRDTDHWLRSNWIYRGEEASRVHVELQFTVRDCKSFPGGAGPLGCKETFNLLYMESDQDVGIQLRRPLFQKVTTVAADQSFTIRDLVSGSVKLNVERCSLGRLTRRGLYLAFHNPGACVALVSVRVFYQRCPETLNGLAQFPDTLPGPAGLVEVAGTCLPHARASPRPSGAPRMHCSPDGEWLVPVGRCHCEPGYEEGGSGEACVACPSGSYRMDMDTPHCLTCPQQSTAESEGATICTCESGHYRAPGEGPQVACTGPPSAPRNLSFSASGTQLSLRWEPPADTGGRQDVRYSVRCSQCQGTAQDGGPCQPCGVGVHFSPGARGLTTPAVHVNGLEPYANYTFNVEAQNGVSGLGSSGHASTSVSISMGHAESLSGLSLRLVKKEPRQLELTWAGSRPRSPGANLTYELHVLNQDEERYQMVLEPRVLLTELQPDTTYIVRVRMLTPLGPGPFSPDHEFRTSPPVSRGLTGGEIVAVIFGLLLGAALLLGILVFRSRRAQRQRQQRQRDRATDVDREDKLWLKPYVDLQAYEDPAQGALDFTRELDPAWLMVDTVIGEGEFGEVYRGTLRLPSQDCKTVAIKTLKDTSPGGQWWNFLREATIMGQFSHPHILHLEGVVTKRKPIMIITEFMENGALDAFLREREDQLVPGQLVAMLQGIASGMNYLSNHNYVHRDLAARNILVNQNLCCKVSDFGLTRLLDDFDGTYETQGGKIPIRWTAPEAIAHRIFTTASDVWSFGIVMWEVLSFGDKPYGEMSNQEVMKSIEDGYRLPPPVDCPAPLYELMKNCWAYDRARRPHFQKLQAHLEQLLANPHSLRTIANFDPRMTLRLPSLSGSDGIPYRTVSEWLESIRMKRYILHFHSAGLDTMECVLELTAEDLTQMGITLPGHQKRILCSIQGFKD
The conditions noted are these: at 1 µM.

Assay [5] deals with T3, Ephrin type-A receptor 1 (Homo sapiens). The conditions noted are these: at 10 µM.
Assay [6] deals with Ephrin type-A receptor 2 (Homo sapiens) (UniProt P29317). The conditions noted are these: at 1 µM.
Sequence of Ephrin type-A receptor 2 (Homo sapiens) (P29317 whole entry): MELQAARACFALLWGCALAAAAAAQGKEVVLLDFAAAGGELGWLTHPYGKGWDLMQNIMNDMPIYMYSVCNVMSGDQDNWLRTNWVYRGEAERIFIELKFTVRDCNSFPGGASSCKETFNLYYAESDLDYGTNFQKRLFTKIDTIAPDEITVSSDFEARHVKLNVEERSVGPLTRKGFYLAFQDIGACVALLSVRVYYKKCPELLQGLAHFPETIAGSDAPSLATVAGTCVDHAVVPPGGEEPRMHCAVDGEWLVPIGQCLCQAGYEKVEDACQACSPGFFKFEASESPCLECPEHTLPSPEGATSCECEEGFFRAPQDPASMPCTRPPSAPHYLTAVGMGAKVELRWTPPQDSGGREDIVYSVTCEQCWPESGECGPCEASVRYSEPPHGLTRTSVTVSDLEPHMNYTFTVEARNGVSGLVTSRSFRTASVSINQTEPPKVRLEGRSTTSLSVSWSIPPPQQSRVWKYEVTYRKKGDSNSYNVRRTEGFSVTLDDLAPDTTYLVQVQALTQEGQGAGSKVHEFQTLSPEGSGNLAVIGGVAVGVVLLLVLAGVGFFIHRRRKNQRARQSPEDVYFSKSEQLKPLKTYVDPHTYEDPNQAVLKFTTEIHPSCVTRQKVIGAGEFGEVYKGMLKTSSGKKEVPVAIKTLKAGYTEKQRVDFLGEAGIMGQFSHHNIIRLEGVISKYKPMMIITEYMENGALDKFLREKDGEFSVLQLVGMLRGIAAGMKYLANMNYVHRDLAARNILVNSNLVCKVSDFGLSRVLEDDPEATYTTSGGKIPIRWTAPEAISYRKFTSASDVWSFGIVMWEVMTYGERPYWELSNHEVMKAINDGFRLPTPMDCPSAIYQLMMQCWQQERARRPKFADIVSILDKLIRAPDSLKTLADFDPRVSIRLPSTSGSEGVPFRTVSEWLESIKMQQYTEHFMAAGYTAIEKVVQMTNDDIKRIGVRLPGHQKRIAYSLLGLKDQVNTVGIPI
The target is the same in assay [7]. The conditions noted are these: at 10 µM.
Assay [8] deals with T4, Ephrin type-A receptor 3 (Homo sapiens) (UniProt P29320).
T4 sequence (whole entry): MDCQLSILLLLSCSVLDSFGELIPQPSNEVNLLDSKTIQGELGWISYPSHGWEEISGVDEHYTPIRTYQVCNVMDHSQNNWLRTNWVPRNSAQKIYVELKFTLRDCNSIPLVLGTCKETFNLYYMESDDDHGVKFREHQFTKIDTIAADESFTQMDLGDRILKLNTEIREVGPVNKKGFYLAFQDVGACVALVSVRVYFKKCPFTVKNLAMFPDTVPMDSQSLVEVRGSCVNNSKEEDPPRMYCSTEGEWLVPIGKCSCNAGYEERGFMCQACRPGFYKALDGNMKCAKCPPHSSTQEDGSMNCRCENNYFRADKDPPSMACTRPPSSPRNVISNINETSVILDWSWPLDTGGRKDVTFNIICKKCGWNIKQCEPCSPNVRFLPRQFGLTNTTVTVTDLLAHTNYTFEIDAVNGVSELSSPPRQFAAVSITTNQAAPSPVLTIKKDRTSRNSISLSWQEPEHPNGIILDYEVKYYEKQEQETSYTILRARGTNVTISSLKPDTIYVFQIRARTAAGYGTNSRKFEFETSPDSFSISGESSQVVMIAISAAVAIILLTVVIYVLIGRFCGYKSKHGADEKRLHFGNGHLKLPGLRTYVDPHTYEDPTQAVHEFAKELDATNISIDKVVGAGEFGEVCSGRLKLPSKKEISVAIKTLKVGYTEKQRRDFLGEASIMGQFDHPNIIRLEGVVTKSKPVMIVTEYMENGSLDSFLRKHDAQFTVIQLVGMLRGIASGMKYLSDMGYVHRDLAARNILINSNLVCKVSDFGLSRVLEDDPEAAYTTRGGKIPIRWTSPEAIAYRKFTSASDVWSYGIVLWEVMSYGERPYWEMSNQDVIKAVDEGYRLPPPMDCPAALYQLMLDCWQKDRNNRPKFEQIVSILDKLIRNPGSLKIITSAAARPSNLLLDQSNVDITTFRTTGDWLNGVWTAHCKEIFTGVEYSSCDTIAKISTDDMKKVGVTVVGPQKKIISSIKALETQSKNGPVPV
The conditions noted are these: at 1 µM.

Assay [9] addresses T4, Ephrin type-A receptor 3 (Homo sapiens). The conditions noted are these: at 10 µM.
Assay [10] concerns the target Ephrin type-A receptor 5 (Homo sapiens) (UniProt P54756). The conditions noted are these: at 1 µM.
For assay [11] the target is unchanged. The conditions noted are these: at 10 µM.
Assay [12] has as its target Ephrin type-A receptor 7 (Homo sapiens) (UniProt Q15375). The conditions noted are these: at 1 µM.
Assay [13] has the same target. The conditions noted are these: at 10 µM.
In assay [14] the target is T5, Ephrin type-A receptor 8 (Homo sapiens) (UniProt P29322).
T5 sequence (whole entry): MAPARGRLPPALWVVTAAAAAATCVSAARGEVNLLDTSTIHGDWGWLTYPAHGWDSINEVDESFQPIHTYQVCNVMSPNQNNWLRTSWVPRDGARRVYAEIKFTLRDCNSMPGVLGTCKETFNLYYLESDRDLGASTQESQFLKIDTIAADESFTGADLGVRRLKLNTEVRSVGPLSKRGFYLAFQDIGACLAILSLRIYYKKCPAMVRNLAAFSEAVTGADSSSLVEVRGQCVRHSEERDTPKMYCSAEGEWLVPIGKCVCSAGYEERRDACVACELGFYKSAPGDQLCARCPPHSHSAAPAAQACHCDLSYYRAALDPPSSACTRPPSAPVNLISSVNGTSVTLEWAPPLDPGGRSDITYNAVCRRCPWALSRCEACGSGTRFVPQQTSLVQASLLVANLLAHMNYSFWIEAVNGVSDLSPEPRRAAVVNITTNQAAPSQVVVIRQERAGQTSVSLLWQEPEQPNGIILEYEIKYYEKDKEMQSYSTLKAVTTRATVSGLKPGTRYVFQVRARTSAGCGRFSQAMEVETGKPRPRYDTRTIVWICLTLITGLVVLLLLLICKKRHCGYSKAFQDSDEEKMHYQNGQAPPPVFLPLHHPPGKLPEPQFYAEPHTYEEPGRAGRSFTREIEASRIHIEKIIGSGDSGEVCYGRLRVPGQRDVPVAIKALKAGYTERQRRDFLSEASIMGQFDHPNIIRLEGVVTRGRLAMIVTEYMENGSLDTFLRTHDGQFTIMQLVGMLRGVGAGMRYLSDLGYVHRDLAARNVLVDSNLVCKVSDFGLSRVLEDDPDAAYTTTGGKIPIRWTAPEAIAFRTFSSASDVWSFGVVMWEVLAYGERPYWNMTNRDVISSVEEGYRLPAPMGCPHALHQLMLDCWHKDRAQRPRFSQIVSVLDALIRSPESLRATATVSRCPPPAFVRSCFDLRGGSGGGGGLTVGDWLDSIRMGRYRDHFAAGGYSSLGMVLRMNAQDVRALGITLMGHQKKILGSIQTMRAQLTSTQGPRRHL
The conditions noted are these: at 1 µM.

For assay [15], the target named is T5, Ephrin type-A receptor 8 (Homo sapiens). The conditions noted are these: at 10 µM.
The target of assay [16] is T6, Ephrin type-B receptor 1 (Homo sapiens) (UniProt P54762).
T6 sequence (whole entry): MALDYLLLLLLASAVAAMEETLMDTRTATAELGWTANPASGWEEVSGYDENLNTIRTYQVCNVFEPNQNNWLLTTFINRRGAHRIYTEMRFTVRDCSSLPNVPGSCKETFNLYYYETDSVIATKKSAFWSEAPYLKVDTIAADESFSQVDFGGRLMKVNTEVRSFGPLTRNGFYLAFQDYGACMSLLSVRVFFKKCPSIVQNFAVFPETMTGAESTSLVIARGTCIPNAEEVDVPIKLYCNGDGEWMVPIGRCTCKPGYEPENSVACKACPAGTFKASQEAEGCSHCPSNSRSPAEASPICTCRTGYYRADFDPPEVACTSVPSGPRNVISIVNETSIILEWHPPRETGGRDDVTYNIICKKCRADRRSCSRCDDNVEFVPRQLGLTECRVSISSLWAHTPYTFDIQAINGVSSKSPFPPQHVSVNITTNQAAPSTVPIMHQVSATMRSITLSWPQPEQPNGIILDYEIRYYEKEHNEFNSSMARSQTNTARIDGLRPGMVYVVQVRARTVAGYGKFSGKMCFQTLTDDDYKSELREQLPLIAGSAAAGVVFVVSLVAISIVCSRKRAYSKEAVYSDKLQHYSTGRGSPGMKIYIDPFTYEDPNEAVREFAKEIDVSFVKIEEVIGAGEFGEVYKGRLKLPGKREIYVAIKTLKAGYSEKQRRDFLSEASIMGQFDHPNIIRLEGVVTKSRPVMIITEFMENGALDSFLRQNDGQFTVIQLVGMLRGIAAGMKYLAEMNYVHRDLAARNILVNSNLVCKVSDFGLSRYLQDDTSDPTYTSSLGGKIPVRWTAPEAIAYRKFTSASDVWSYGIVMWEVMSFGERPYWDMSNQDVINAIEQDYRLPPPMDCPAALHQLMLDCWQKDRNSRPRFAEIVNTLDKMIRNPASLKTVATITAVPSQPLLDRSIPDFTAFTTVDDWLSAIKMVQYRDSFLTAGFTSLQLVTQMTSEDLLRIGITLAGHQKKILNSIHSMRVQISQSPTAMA
The conditions noted are these: at 1 µM.

In assay [17] the target is Ephrin type-A receptor 4 (Homo sapiens) (UniProt P54764). The conditions noted are these: at 1 µM.
Sequence of Ephrin type-A receptor 4 (Homo sapiens) (P54764 whole entry): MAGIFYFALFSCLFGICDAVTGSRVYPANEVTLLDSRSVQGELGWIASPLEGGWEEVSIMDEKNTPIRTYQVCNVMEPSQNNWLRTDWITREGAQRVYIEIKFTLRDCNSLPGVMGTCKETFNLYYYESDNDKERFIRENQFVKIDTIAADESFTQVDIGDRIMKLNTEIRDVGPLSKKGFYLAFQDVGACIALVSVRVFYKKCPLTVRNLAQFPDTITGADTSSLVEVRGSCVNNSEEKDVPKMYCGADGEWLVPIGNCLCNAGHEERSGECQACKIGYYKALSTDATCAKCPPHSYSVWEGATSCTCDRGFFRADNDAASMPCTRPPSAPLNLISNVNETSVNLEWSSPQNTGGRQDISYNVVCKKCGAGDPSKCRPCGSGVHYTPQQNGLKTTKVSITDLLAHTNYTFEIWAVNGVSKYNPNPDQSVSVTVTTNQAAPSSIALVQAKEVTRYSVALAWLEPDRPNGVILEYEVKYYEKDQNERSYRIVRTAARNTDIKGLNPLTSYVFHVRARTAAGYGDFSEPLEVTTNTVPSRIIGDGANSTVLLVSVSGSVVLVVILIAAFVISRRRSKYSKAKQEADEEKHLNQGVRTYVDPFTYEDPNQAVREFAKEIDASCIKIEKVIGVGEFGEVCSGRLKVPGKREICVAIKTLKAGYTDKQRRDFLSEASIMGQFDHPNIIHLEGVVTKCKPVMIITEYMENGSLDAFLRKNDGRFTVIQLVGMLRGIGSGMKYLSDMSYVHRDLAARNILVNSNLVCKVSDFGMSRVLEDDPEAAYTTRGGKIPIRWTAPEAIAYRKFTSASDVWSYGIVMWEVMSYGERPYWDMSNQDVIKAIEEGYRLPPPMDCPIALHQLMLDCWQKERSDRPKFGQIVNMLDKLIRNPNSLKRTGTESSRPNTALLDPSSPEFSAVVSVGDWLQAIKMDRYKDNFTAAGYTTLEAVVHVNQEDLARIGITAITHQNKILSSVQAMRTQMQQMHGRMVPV
For assay [18] the target is unchanged. The conditions noted are these: at 10 µM.

This note sets out measurements from ChEMBL document CHEMBL2218924, “A broad activity screen in support of a chemogenomic map for kinase signalling research and drug discovery” (Biochem J, 2013).

Usually residual activity stands for the signal under treatment as a percentage of the control signal.

Sequence of Ephrin type-A receptor 5 (Homo sapiens) (P54756 whole entry): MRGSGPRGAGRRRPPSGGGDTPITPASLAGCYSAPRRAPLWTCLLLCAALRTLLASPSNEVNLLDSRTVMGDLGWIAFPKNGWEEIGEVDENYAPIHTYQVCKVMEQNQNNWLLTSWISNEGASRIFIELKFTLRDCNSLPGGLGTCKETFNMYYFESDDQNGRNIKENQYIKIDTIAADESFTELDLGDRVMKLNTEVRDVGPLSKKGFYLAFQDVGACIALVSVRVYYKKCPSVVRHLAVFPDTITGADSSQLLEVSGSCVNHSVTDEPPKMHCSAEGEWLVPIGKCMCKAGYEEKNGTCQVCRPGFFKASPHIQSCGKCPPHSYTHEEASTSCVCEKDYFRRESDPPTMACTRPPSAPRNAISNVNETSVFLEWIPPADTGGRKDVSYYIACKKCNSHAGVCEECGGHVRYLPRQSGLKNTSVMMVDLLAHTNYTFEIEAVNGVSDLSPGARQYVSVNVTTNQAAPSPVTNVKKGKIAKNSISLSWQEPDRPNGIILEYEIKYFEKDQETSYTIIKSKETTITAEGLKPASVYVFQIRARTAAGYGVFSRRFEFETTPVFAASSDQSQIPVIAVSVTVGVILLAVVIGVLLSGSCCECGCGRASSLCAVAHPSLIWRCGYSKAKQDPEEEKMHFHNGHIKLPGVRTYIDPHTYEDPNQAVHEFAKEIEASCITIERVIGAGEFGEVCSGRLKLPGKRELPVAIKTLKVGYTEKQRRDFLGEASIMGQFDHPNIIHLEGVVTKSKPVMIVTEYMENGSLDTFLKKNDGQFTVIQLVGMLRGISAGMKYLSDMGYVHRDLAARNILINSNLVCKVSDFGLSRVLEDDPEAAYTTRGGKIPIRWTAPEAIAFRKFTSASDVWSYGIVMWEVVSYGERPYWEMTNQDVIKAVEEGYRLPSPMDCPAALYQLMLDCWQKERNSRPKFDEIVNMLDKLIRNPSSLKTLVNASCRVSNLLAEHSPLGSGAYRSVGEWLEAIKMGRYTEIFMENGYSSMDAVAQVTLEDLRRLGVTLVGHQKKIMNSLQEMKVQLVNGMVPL
Sequence of Ephrin type-A receptor 7 (Homo sapiens) (Q15375 28-998 limits assumed): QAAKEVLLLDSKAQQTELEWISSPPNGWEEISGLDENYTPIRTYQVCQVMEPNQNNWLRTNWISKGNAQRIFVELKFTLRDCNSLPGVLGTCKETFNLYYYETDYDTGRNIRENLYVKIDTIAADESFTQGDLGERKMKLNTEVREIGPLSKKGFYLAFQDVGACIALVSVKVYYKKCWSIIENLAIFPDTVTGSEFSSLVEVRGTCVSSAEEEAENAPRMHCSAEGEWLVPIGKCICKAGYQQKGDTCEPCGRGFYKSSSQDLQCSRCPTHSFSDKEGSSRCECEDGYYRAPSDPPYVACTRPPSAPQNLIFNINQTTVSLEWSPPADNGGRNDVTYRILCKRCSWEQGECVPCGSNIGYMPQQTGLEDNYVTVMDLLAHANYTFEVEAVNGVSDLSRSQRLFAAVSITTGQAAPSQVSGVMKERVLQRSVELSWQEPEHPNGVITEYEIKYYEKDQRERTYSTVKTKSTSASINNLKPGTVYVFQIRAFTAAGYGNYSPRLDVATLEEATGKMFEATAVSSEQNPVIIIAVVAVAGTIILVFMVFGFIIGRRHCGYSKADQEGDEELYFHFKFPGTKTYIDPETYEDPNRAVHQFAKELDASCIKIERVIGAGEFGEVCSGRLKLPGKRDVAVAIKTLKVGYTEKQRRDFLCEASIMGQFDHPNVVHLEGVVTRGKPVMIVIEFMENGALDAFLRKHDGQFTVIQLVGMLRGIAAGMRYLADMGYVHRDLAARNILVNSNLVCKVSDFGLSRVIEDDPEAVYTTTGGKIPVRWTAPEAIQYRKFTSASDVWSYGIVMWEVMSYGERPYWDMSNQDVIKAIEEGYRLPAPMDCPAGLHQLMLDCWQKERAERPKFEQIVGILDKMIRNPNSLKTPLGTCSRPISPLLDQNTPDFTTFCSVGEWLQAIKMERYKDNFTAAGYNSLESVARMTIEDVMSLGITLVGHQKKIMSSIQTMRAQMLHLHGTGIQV

Take `O=C1Nc2ccccc2/C1=C1/Nc2ccccc2/C1=N\OCCC(O)CO` (centres undefined): the residual activity came to 3% in assay [1]; 70% in assay [2]; 52% in assay [3]; 43% in assay [4]; 42% in assay [5]; 54% in assay [6]. The residual activity came out at 14% in assay [7]; 41% in [8]; 6% in assay [9]; 59% in [10]; 23% in assay [11]; 58% in assay [12]. For the same molecule, the residual activity was determined as 10% in assay [13], 72% in assay [14], 32% in assay [15] and 56% in assay [16].
Regarding `O=c1cc(-c2cccc3c2Sc2ccccc2S3)oc(N2CCOCC2)c1`, the residual activity stood at 93% in [1]; 101% in assay [2]; 95% in assay [3]; 105% in [4]; 94% in assay [5]; 100% in [6]. The residual activity stood at 82% in [7]; 100% in assay [8]; 94% in [9]; 106% in [17]; 104% in [18]; 113% in assay [10]. Moreover, the residual activity in [11] turned out to be 88%; in assay [12] it was 97%; in assay [13], 98%; in assay [14], 108%; in assay [15], 111%; in [16], 97%.
